# Rows were chosen to be rich in hits. Some 12% of all compounds tested hit in one or more screens of this group.
# SARS PLpro yeast: qHTS of Yeast-based Assay for SARS-CoV PLP; S. cerevisiae expressing SARS-CoV PLpro, growth rescue; Potency, µM (highest dose often 32.9 µM), inactives show at the highest dose activity, positive = growth rescue, most hits filed as activators; 0.19% of 330,000 active; calls by dose curve; note: 0% is about no effect; nearly all actives have a fitted effect of over 55% in size
# Pf growth 96h: Primary qHTS for delayed death inhibitors of the malarial parasite plastid, 96 hour incubation; P. falciparum luciferase reporter growth, 96 h; Potency, µM (top dose mostly 28.7 µM), without a hit: at the top dose activity change, negative = inhibition, actives largely listed as inhibitors; 6.9% of 320,000 active; AID 504834, 2011; note: % is set by controls: 0 for no effect and ±100 for the full control effect
#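 Luminescence readout: decreased luciferase signal marks inhibited growth of reporter-expressing P. falciparum in infected red cells (2% hematocrit, 0.05% parasitemia final), exposed to compound two generations (96 h, 37 C, 5% CO2).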
# Sm TGR inh: qHTS Assay for the Inhibitors of Schistosoma Mansoni Peroxiredoxins; Schistosoma mansoni thioredoxin glutathione reductase (TGR), Q962Y6; purified TGR, DTNB reduction, TNB absorbance 405 nm; Potency, µM (highest dose often 114 µM), without a hit: at the highest dose activity change, negative = inhibition, hits mostly inhibitors; 3% of 360,000 active; AID 485364, 2010; note: % is set by controls: 0 for no effect and ±100 for the full control effect; nearly all actives have a fitted effect of over 60% in size
#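 First, TGR (20 nM dispensed) and NADPH were mixed with compound. Second, a 15 min room-temperature incubation followed. Third, further NADPH and then DTNB were added to start the reaction. Finally, TNB absorbance was monitored kinetically.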
# AmpC detergent: qHTS Inhibitors of AmpC Beta-Lactamase (assay with detergent) | P00811 | AmpC hydrolysis of nitrocefin, absorbance 480 nm, 0.01% Triton | Potency, µM (top dose mostly 114 µM), for inactives: top-dose activity change, negative = inhibition, usual class: inhibitors | 0.041% of 370,000 active | AID 485294, 2010;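 note: 0% = no-compound wells and -100% = no-enzyme wells; nearly all actives have a fitted effect of over 25% in size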
# Target sequence (P00811 whole entry, looked up): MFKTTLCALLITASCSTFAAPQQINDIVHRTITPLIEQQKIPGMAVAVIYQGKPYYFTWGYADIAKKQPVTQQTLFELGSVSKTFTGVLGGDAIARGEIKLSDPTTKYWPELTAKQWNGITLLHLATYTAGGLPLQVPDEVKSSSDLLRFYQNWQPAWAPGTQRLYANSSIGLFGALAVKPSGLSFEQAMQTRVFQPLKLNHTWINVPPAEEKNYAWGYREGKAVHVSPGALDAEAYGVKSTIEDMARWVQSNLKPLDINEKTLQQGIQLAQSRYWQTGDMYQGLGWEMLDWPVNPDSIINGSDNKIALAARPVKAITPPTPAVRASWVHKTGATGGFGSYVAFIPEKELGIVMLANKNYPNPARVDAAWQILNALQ
#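 20 mM phosphate pH 7.0 + 0.01% (detergent screen) or 0.0001% Triton X-100; 5.3 nM AmpC reagent; cpd preinc 15 min RT; nitrocefin (800 uM stock) to start; A480 q20 s × 4 min; Activity was normalised to no-enzyme and no-compound control wells.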
# AmpC no deterg: qHTS Inhibitors of AmpC Beta-Lactamase (assay without detergent); P00811; AmpC nitrocefin hydrolysis, absorbance 480 nm, 0.0001% Triton; Potency, µM (top dose mostly 57.1 µM), without a hit: top-dose activity change, negative = inhibition, most hits filed as inhibitors; 0.52% of 330,000 active; AID 485341, 2010;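 note: plate controls were no compound for no effect and no enzyme for full effect; nearly all actives have a fitted effect of over 20% in size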
#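 20 mM phosphate pH 7.0 + 0.01% (detergent screen) or 0.0001% Triton X-100; 5.3 nM AmpC reagent; cpd preinc 15 min RT; nitrocefin (800 uM stock) to start; A480 q20 s × 4 min; Activity was normalised to no-enzyme and no-compound control wells.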
# Pf growth 48h: Primary qHTS for delayed death inhibitors of the malarial parasite plastid, 48 hour incubation. Potency, µM (titrated, usually from 28.7 µM), for inactives: at the highest dose activity change, negative = inhibition, most hits filed as inhibitors. P. falciparum luciferase growth in erythrocytes, 48 h. 5.9% of 310,000 active; note: % is set by controls: 0 for no effect and ±100 for the full control effect
#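 A one-generation exposure of luciferase-tagged malaria parasites in RPMI 1640/Albumax erythrocyte culture, 37 C and 5% CO2. Inhibition is inferred from decreased luminescence after adding detection reagent.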
# * hit, by the source's call; ? = inconclusive; . = no result shown; ! = a repeat was not active; [ ] = remark or other dose. Unless noted, calls come from the whole dose curve; as a rule, active = well fitted curve in the direction sought with a large enough effect; inconclusive = small, poorly fitted or top-dose-only effect, or another doubt; inactive = no such curve, though single readings can be large; an effect the other way counts as inactive or inconclusive. Potency is the fitted concentration of half-maximal effect.
SMILES,SARS PLpro yeast,Pf growth 96h,Sm TGR inh,AmpC detergent,AmpC no deterg,Pf growth 48h
COc1ccc(N(C(=O)c2cccc(C)c2)S(=O)(=O)c2ccc(C)cc2)cc1,.,.,6%,17%,.,.
N#C/C(=C\c1ccc(OC(=O)c2ccccn2)cc1)C(N)=O,-31%,31%,40µM*,-4%,-13%,-2%
COc1ccc(NC(=S)Nc2cccc(S(=O)(=O)N3CCCCC3)c2)cc1,0%,10%,35µM*,-11%,-39%,-7%
Cc1ccc(-n2nc3c(=O)n(CC(=O)NC4CCCCC4)nc(C)c3c2C)cc1,-2%,?,2%,1%,-4%,28%
C=CCN=C1N[C@@H](c2ccccc2)C(C(=O)OC)=C(C)N1CCOC,6%,10µM*!,6%,?,-22%,34%
Cc1ccccc1OCc1nc2ccccc2c(=O)n1/N=C/c1cn[nH]c1-c1ccc(Br)cc1,6%,5.2µM*,-1%,1%,-40%,?
CCCC(=O)C1=C(O)C(C(=O)OC)C(C)(C)CC1=Nc1ccc(N)cc1 (stereo not drawn),7%,?,0%,-15%,0%,?
O=[N+]([O-])c1ccc(N2CCN(C(=S)Nc3ccc(F)cc3)CC2)cc1,-5%,31%,-1%,-2%,-28%,?
O=C(Nc1ccccc1Oc1cccnc1)C1CCCN(Cc2ccccc2O)C1 (stereo not drawn),4%,0%,12%,1%,12%,13µM*
O=C(O)C1=C[C@H](c2cccs2)C[C@H](OCc2ccc(CO)cc2)O1,-5%,0%,35µM*,1%,-22%,0%
COc1ccc(C2C(C(=O)Nc3ccc(OC)c(OC)c3)c3ccccc3C(=O)N2C)cc1 (stereo not drawn),9%,?,11%,1%,55%,?
CCc1ccccc1NC(=O)c1ccc(CN2C(=O)CCn3nc(C)cc32)cc1,.,.,-2%,17%,.,.
CC(C)(C)c1ccc(OCCn2cc(C(=O)c3ccco3)c3ccccc32)cc1,.,.,16%,28%,.,.
CCCn1c(N)c(C(c2ccc(C(=O)OC)cc2)N2CCN(c3ccccc3)CC2)c(=O)[nH]c1=O (stereo not drawn),-9%,0%,?,-10%,59%,?
CCN(CC)CCn1c2ccccc2c2nc3ccccc3nc21,.,20%,50µM*,-12%,-15%,-2%
COc1ccc2c(c1)OC/C(=C/c1cccs1)C2=O,-9%,2.9µM*,2%,6%,0%,281%
Cc1cc(-n2c(/C=C/c3cccs3)nc3ccccc3c2=O)ccc1Br,.,.,5%,-3%,.,.
Cc1ccc(N(CC(=O)Nc2ccc(Cl)cc2)S(=O)(=O)c2cccc3nonc23)cc1,.,.,2%,4%,.,.
NC(=O)COC(=O)c1cc(-c2ccco2)nc2ccccc12,0%,40%,3.2µM*,-5%,-48%,15%
Cn1nccc1C(=O)N(CCN1CCCCC1)CC1CCCN(C2CCCC2)C1 (stereo not drawn),-8%,65%,-8%,-14%,-11%,-19%
O=C(CCl)Nc1cc(S(=O)(=O)N2CCCCCC2)ccc1Cl,8%,?,16µM*,-4%,-5%,-13%
Cc1cc(C(=O)Nc2cc(Br)ccc2O)on1,6%,6%,4%,2%,-29%,5.2µM*
COC(=O)c1[nH]c2cccc(C)c2c1NC(=O)CN1CCN(c2ccccc2OC)CC1,1%,-24%,7%,?,173%,?

# Screens deposited in PubChem by National Center for Advancing Translational Sciences (NCATS).
